Source: PubChem BioAssay
TEAD-YAP inh: TEAD-YAP interaction inhibition, primary screen, TEAD-YAP interaction inhibitor project, luminescence, HEK-TIYL cells. 1.4% of 640,000 active. TEAD-Gal4/YAP UAS-luciferase luminescence. inhibition, % at 9.12 µM; in the data active means inhibition above about 32%;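 further: 0% = median of test compound wells and 100% = reference inhibitor wells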
GPR151 ag: activators of human GPR151, primary screen, cell-based, PathHunter beta-arrestin, luminescence. PathHunter beta-arrestin GPR151 cells. G-protein coupled receptor 151 (Homo sapiens), Q8TDV0. AID 1508602, 2020. 1% of 650,000 active. activation, % at 11.2 µM; in the data active means activation above about 4.9%;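 further: 0% = median of compound wells and 100% = cells with positive control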
MITF inh: MITF inhibitors, primary screen, biochemical, AlphaScreen, human; inhibition, % at 2.6 µM; AID 1259374, 2018; AlphaScreen MITF homodimerization, bead proximity signal; 0.91% of 650,000 active; in the data active means inhibition above about 50%;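 further: 0% = vehicle wells with protein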
FBW7 activator: FBW7 E3 ligase activators, primary screen, biochemical, AlphaScreen, human; AlphaScreen FBW7–phospho-cyclin E peptide binding, activator screen; 0.13% of 650,000 active; F-box/WD repeat-containing protein 7 (Homo sapiens), Q969H0; AID 1259310, 2017; normalized activity (activation), % at 26.1 µM; in the data active means normalized activity above about 1.9%;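 further: purified mutant Fbw7 with reduced substrate affinity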
Target sequence (Q969H0 whole entry, looked up): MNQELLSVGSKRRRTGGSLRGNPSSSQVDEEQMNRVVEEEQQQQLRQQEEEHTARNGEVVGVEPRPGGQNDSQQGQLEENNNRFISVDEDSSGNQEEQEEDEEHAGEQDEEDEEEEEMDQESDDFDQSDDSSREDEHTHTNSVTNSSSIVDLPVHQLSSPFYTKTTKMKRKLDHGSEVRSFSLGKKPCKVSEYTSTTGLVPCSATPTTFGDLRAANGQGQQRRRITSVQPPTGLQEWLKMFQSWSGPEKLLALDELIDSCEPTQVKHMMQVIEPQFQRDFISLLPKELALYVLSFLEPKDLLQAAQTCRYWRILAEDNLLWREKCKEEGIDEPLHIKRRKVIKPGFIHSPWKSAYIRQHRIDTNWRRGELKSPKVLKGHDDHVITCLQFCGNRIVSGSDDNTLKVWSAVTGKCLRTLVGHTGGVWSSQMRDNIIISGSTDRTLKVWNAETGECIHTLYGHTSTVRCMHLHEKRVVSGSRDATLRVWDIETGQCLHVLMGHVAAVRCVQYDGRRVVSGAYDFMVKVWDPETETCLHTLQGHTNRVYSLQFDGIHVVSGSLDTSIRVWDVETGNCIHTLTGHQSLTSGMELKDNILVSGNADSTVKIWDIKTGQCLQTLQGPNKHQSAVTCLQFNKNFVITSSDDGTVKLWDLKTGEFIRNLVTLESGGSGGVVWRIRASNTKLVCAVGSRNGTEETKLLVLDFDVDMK
MITF confirm: MITF inhibitors, retest of hits, confirmation, biochemical, AlphaScreen, triplicate. AlphaScreen MITF homodimerization, biotin/His-MITF beads. shares compounds with MITF inh. inhibition, % at 2.6 µM. 16% of 4,700 active. AID 1259372, 2018;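 active means inhibition above a cutoff derived from the DMSO control wells, cut at about 28% in these data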;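 further: 0% = MITF dimer wells with DMSO only; inhibitors lower the bead chemiluminescence by keeping MITF from dimerizing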
AS interf DR: AlphaScreen optical interference compounds, dose response, counter-screen, biochemical, HTS. shares compounds with MITF inh. AlphaScreen optical interference counterscreen, cell-free. IC50, µM. 6% of 480 active; call rule not given here
AS interf ctr: AlphaScreen optical interference compounds, counter-screen for MITF inhibitor project, biochemical, triplicate; shares compounds with MITF inh; LysRS AlphaScreen counterscreen, signal interference; inhibition, % at 2.6 µM; 7.6% of 4,700 active;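 active means inhibition above a cutoff derived from the DMSO control wells, cut at about 30% in these data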
Numbers without * were called inactive; · = no result shown. Rows were chosen to be rich in hits. Some 3.5% of all compounds tested hit in one or more screens of this group.

SMILES	TEAD-YAP inh	GPR151 ag	MITF inh	FBW7 activator	MITF confirm	AS interf ctr	others
CC(C)N(CCNc1nc(Nc2ccccn2)nc2c1ncn2-c1ccsc1)C(C)C	28	-2	1	0	·	·
CN=c1scc(-c2cccc(Br)c2)n1/N=C/c1ccncc1	-62	2	25	0	·	·
Clc1cc(Br)ccc1OCCn1ccnc1	-14	-1	54*	0	0	5
COc1ccccc1NCC(=O)N/N=C\c1ccc(C(=O)O)cc1	3	0	-4	0	·	·
CC(C)(C)c1ccc(C(=O)N/N=C/c2ccc(O)cc2O)cc1	9	1	-51	0	·	·
O=C(CSc1nc2ccccc2[nH]1)Nc1ccc(Cl)cc1	-9	0	14	1	·	·
Cc1ccc(-c2nnc(CCC(=O)N3CCCCC3CO)o2)s1 (configuration not stated)	-7	0	10	0	·	·
CC1(C)CC(NC(=O)c2cc(Br)ccc2Cl)CC(C)(C)N1	1	1	-7	0	·	·
Cc1ccccc1NC(=O)N1CCN(CC(=O)c2ccco2)CC1	-11	-1	54*	0	10	22
COc1cc(OC)cc(C(=O)N2CCN(Cc3cccnc3)CC2)c1	24	-2	66*	0	8	18
C/C(=N\Nc1nc2ccccc2o1)c1ccccn1	-9	-2	55*	-1	4	3
Cc1cc(S(=O)(=O)N2CCN(CCC(=O)O)CC2)ccc1Br	-1	-1	54*	0	-8	-1
O=[N+]([O-])c1cccc(P(=O)(c2cccc([N+](=O)[O-])c2)N2CCOCC2)c1	-4	0	51*	0	-6	-5
CCOC(=O)C1CCN(C(=O)C2CCN(Cc3cccc(OC)c3)CC2)CC1	10	1	52*	0	6	6
CCOC(=O)N1CCN(S(=O)(=O)c2ccc(C(=O)Nc3ccc(C(C)=O)cc3)cc2)CC1	-11	1	-4	0	·	·
O=S(=O)(NCC1COC2(CCCC2)O1)c1ccc(F)cc1 (configuration not stated)	0	-1	4	0	·	·
O=C(CNCc1ccccc1F)N1CCN(C(=O)CNCc2ccccc2F)CC1	6	0	61*	0	2	18
COc1ccc(OC)c(CN2CCN(C(=O)c3cccnc3)CC2)c1	-5	-2	59*	1	6	18
Cc1ccccc1OCCC(=O)NNC(=O)CC12CC3CC(CC(C3)C1)C2	-4	0	-15	0	·	·
CCN1CCN(CCOc2cccc(C(C)=O)c2)CC1	13	2	66*	-1	8	8
Cc1c(NC(=O)CCN2C(=O)C3C4CCC(C4)C3C2=O)ccc(Br)c1Cl (configuration not stated)	-19	-1	68*	0	10	-3
O=C1c2ccccc2C(=O)N1c1ncc(Cc2cc(Cl)ccc2Cl)s1	9	-1	9	0	·	·
O=C(c1ccccc1F)N1CCN(S(=O)(=O)c2ccc(F)cc2)CC1	4	0	63*	0	0	12
CCC(SC1=NC(=O)C(c2ccccc2)C(=O)N1)C(=O)Nc1cccc2ccccc12 (configuration not stated)	-2	1	3	0	·	·
Cc1ccc(C(C)C)cc1OCCCCN1CCOCC1	10	1	79*	0	-7	-6
SMILES	TEAD-YAP inh	GPR151 ag	MITF inh	FBW7 activator	MITF confirm	AS interf ctr	others
COc1ccc(CN2CCN(C(=O)c3ccco3)CC2)cc1Br	-3	-1	53*	0	3	13
O=C(Nc1ccc2nn(-c3ccccc3)nc2c1)C(Cl)(Cl)Cl	-11	-2	-1	0	·	·
CCN1CCN(c2ncnc3c2cnn3-c2ccc(Cl)cc2)CC1	-58	0	5	0	·	·
COC(=O)c1c(NC(C)=O)c2c(C)c(C)sc2n1Cc1cccc(OC)c1	0	0	-4	0	·	·
COc1cccc(C=O)c1OCCCCN1CCN(C)CC1	8	1	66*	0	-2	1
COc1ccc(-c2c(C)oc3cc(OCC(=O)OC(C)C)ccc3c2=O)cc1OC	2	0	10	0	·	·
COc1cccc(CN2CCN(C(=O)c3cccc(Cl)c3)CC2)c1	0	0	58*	0	11	15
O=C1Nc2ccccc2/C1=C/C(=O)c1ccc(CCCl)cc1	8	-1	10	1	·	·
O=c1c2ccccc2nc(SCc2cc(F)cc3c2OCOC3)n1C1CCCCC1	2	-2	69*	0	10	-1
Cc1cc(OCCN2CCOCC2)ccc1C(C)C	-39	-2	59*	0	2	3
COc1ccc(CN2CCN(C3CCN(Cc4ccccc4)CC3)CC2)cc1OC	0	0	21	0	·	·
C/C(=N\Nc1ccc(C(F)(F)F)cn1)c1ccccn1	87*	3	58*	-1	11	35*
CC(=O)N1CCC(=NNc2nc3ccccc3[nH]2)CC1	-26	1	82*	0	30*	50*
COc1cccc(NS(=O)(=O)c2ccc3[nH]c(=O)ccc3c2)c1	1	0	5	0	·	·
C=CCc1cccc(OC)c1OCCOCCn1ccnc1	-7	0	54*	0	-1	7
O=C(CC(c1ccccc1)c1ccccc1)Nc1ccc(C(=O)N2CCOCC2)cc1	4	0	3	0	·	·
COc1ccc(-c2c(C)oc3cc(OCC(N)=O)ccc3c2=O)cc1OC	4	-1	61*	0	0	7
COc1ccccc1C(=O)Nc1ccc2nc(N3CCN(c4ncccn4)CC3)cc(C)c2c1	25	0	-7	0	·	·
COc1cc(C(=O)N2CCN(Cc3cccc(F)c3)CC2)cc(OC)c1OC	-3	-1	54*	0	7	2
COc1ccccc1CN1CCOCC1	11	-1	58*	0	-6	-8
O=C1CN(CC(=O)Nc2ccc(Cl)cc2Cl)CCN1	-2	0	-7	0	·	·
COc1cccc(C(=O)N2CCC(N3CC(C)CC(C)C3)CC2)c1 (configuration not stated)	1	1	61*	0	1	3
COc1ccc(C(=O)N2CCN(Cc3ccc4c(c3)OCO4)CC2)cc1	-3	0	55*	0	4	14
CCC(c1nnc(SCC(=O)N(C)C)o1)N(C)C (configuration not stated)	6	1	81*	0	7	15
CN(C)CC(C)(C)CNC(=O)c1cc(F)cc(F)c1	3	-1	9	0	·	·
